Only some compounds are listed: those with a hit (about 0.97% of all), similar ones and a draw of the others.
UGM FP inh – blocks M. tuberculosis UGM enzyme. P9WIQ1. purified UGM, fluorescence polarization probe displacement. inhibition, % at 10 µM. actives 0.06% (n = 320,000). AID 504406; in the data active = inhibition above about 10%, passing the limit was not always enough; inconclusive = no clear call, values can overlap the other calls
MazF activator – MazEF (E. coli) toxin RNase activation | AID 504720 | P0AE70 | activation, % at 20 µM | FAM/BHQ RNA-DNA oligo cleavage fluorescence, 5 h | actives 0.32% (n = 350,000); in the data active = activation above about 50%
Target sequence (P0AE70 whole entry, looked up): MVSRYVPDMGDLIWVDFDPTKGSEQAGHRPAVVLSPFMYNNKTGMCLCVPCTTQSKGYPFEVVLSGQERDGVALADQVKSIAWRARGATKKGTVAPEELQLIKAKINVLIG
Rv3671c protease – inhibits the M. tuberculosis serine protease Rv3671c. P9WHR9. inhibition, % at 5.96 µM. actives 0.048% (n = 320,000). AID 2606; in the data active = inhibition above about 38%;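 note: extracellular domain of Rv3671c used as enzyme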
Target sequence (P9WHR9 whole entry, looked up, the tested form may be a part): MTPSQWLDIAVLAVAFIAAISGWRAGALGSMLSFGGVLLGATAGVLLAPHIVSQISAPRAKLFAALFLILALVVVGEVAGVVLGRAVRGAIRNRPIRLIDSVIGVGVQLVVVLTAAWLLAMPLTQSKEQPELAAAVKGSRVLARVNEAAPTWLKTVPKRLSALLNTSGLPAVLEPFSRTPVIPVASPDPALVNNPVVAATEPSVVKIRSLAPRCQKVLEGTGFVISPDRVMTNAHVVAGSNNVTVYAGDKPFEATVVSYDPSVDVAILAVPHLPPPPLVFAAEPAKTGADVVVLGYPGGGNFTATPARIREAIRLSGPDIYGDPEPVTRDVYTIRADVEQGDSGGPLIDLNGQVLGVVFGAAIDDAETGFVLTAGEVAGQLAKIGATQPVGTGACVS
Mtb betalactam – beta-lactam sensitization of Mtb H37Rv | M. tuberculosis H37Rv growth with meropenem, percent inhibition | inhibition, % at 25 µM | actives 0.27% (n = 330,000);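 note: growth measured after seven days incubation then overnight dye step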
RecA intein inh – inhibitors of M. tuberculosis RecA intein splicing. P9WHJ3. cell-free RecA intein splicing, fluorescence. inhibition, % (concentration not given with the values). actives 0.75% (n = 290,000); in the data active = inhibition above about 30%; inconclusive = no clear call, values can overlap the other calls
TcdB GH inh – blocks C. difficile toxin B glycohydrolase activity. AID 652162. actives 0.24% (n = 350,000). TcdB glycohydrolase enzymatic assay, plate reader. inhibition, % at 9.99 µM; in the data active = inhibition above about 10%
GFP chromophore – counter-screen GFP chromophore formation inhibition; shares compounds with RecA intein inh; actives 83% (n = 2,100); cell-free GFP chromophore formation, fluorescence; EC50, µM
Numbers stand for hits. Unless noted, the rule behind the calls is not given here.

How did CN1CCN2c3ccc(N)cc3CC3(C(=O)NC(=O)NC3=O)C2C1 (configuration not stated) do in these assays?
MazF activator: inactive; RecA intein inh: 55.2; TcdB GH inh: inactive; GFP chromophore: inactive

How did CCCCCCCCCCCCCCCCn1cc[n+](C)c1 do in these assays?
UGM FP inh: inactive; MazF activator: inactive; Rv3671c protease: inactive; Mtb betalactam: inactive; RecA intein inh: 47.6; TcdB GH inh: inactive; GFP chromophore: 12.1

What do the screens show for `O=S(=O)(NCc1ccccc1)c1ccc(Cl)cc1`?
UGM FP inh: inactive; MazF activator: inactive; Rv3671c protease: inactive; Mtb betalactam: inactive; RecA intein inh: inactive

Results for Cc1ccc(C(C[N+](=O)[O-])c2c(C)[nH]n(-c3ccccc3)c2=O)cc1 (configuration not stated) ?
UGM FP inh: inactive; MazF activator: inactive; Rv3671c protease: inactive; Mtb betalactam: inactive; RecA intein inh: 92.7; TcdB GH inh: inactive; GFP chromophore: 7.29

Results for COc1ccc(C(=O)/C=C/Sc2nc3ccccc3o2)cc1 ?
UGM FP inh: inactive; MazF activator: inactive; Rv3671c protease: inactive; Mtb betalactam: inactive; RecA intein inh: 45.8; TcdB GH inh: inactive; GFP chromophore: inactive

How did CCc1cnc(N2[C@H](C#N)[C@@H](c3ccc(-c4cccc(F)c4)cc3)[C@@H]2CO)s1 do in these assays?
TcdB GH inh: inactive

What do the screens show for `O=C1C(Br)=Cc2cccc3cccc1c23`?
UGM FP inh: inactive; MazF activator: inactive; Rv3671c protease: inactive; Mtb betalactam: inactive; RecA intein inh: 70; TcdB GH inh: inactive; GFP chromophore: 36

Results for Cc1[nH]n(-c2ccccc2)c(=O)c1C(C[N+](=O)[O-])c1ccc(F)cc1 (configuration not stated) ?
UGM FP inh: inactive; MazF activator: inactive; Rv3671c protease: inactive; Mtb betalactam: inactive; RecA intein inh: 76.4; GFP chromophore: 22.4

Results for O=C(NCc1ccc(F)cc1)c1cccc2c1C(=O)c1ccc(N3CCC(N4CCCCC4)CC3)cc1S2(=O)=O ?
MazF activator: inactive; TcdB GH inh: inactive

What do the screens show for `COC(=O)c1ccc(C(c2c(C)[nH][nH]c2=O)c2c(C)[nH][nH]c2=O)cc1`?
UGM FP inh: inactive; MazF activator: inactive; Rv3671c protease: inactive; Mtb betalactam: inactive; RecA intein inh: 94.6; TcdB GH inh: inactive; GFP chromophore: 1.42

Results for CC(=O)N(Cc1c(C)nn(-c2ccccc2)c1Cl)c1ccc(Cl)cc1 ?
UGM FP inh: inactive; MazF activator: inactive; Rv3671c protease: inactive; Mtb betalactam: inactive; RecA intein inh: inactive

Results for O=C1/C(=C/c2ccc(F)cc2)SC(=S)N1CC(=O)N1CCCCC1c1cccnc1 (configuration not stated) ?
UGM FP inh: inactive; MazF activator: inactive; Rv3671c protease: inactive; Mtb betalactam: inactive; RecA intein inh: 38.0; TcdB GH inh: inactive; GFP chromophore: inactive

What do the screens show for `CCCNC(=O)[C@H]1[C@H](CO)[C@H]2Cn3c(cccc3=O)[C@H]2N1C(=O)C1CCC1`?
TcdB GH inh: inactive

What do the screens show for `CCN1CCN(c2c(Cl)cccc2NC(=O)c2ccc3c(c2)OCCO3)CC1`?
UGM FP inh: inactive; MazF activator: inactive; Rv3671c protease: inactive; Mtb betalactam: inactive; RecA intein inh: 31; GFP chromophore: inactive

How did CC=Cc1ccc2n(c1=O)C[C@@H]1[C@@H](CO)[C@H](C(=O)NCC)[C@H]2N1C(C)=O (mixture of isomers) do in these assays?
TcdB GH inh: inactive

How did O=[N+]([O-])c1cc(S(=O)(=O)C(F)(F)F)ccc1Sc1nc2ccccc2s1 do in these assays?
UGM FP inh: inactive; MazF activator: inactive; Rv3671c protease: inactive; Mtb betalactam: inactive; RecA intein inh: 85; GFP chromophore: 0.25

What do the screens show for `CC(=O)c1ccc(-c2cccc(-c3nc4ccccn4c3NC3CCCCC3)c2)cc1`?
UGM FP inh: inactive; MazF activator: inactive; Rv3671c protease: inactive; Mtb betalactam: inactive; RecA intein inh: 32; TcdB GH inh: inactive; GFP chromophore: 0.38

Results for CCN(CC)c1ccc(/C=N/Nc2nc(C)cc(=O)[nH]2)c(O)c1 ?
UGM FP inh: inactive; MazF activator: inactive; Rv3671c protease: inactive; Mtb betalactam: inactive; RecA intein inh: 39; TcdB GH inh: inactive; GFP chromophore: inactive

Results for O=Cc1cn(-c2ccccc2)nc1-c1ccccc1 ?
UGM FP inh: inactive; MazF activator: inactive; Rv3671c protease: inactive; Mtb betalactam: inactive; RecA intein inh: inactive; TcdB GH inh: inactive

Results for CCc1ccc(OCC(=O)c2c(O)c3ccccc3oc2=O)cc1 ?
UGM FP inh: inactive; MazF activator: inactive; Rv3671c protease: inactive; Mtb betalactam: inactive; RecA intein inh: inactive; TcdB GH inh: inactive

What do the screens show for `Cc1cc(=O)[nH]c2cc(Cl)ccc12`?
UGM FP inh: inactive; MazF activator: inactive; Rv3671c protease: inactive; Mtb betalactam: inactive; RecA intein inh: inactive

How did O=C1c2cccc3c(N4CCCCC4)ccc(c23)C(=O)N1c1cccc(O)c1 do in these assays?
UGM FP inh: inactive; MazF activator: inactive; Rv3671c protease: inactive; Mtb betalactam: inactive; RecA intein inh: inactive; TcdB GH inh: inactive

What do the screens show for `NC(=O)CC(NC(=O)c1ccc(Br)cc1)c1ccc(NCc2ccc(F)cc2)c([N+](=O)[O-])c1` (configuration not stated)?
UGM FP inh: inactive; MazF activator: inactive; Rv3671c protease: inactive; Mtb betalactam: inactive; RecA intein inh: inactive; TcdB GH inh: inactive

Results for Cc1[nH][nH]c(=O)c1C=NCc1ccc(Cl)cc1 ?
UGM FP inh: inactive; MazF activator: inactive; Rv3671c protease: inactive; Mtb betalactam: inactive; RecA intein inh: inactive; TcdB GH inh: inactive

What do the screens show for `C(=N\n1cnnc1)/c1cccc(OCCOc2ccccc2)c1`?
UGM FP inh: inactive; MazF activator: inactive; Rv3671c protease: inactive; Mtb betalactam: inactive

What do the screens show for `Cc1cc(C(=O)CCl)c(C)n1CCc1ccc(Cl)cc1`?
UGM FP inh: inactive; MazF activator: inactive; Rv3671c protease: inactive; Mtb betalactam: inactive; RecA intein inh: 61.8; TcdB GH inh: inactive; GFP chromophore: 21.2

How did COc1ccccc1NC(=O)c1cnc(SCC(=O)NCC2CCCO2)n(C)c1=O (configuration not stated) do in these assays?
UGM FP inh: inactive; MazF activator: inactive; Rv3671c protease: inactive; Mtb betalactam: inactive; RecA intein inh: 45; TcdB GH inh: inactive; GFP chromophore: inactive

What do the screens show for `Cc1oc2c(c1C(=O)N1CCC(C)CC1)C(=O)c1ccccc1C2=O`?
UGM FP inh: inactive; MazF activator: inactive; Rv3671c protease: inactive; Mtb betalactam: inactive; RecA intein inh: 78.7; TcdB GH inh: inactive; GFP chromophore: 8.49
